SKKanGAS inh = S. pyogenes SKKanGAS growth inhibitors in kanamycin, primary screen, streptokinase expression inhibitor project, SKKanGAS strain, BacTiter-Glo luminescence; 6 h; inhibition, % at 7.5 µM; 1.3% of 300,000 active;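 active = mean replicate score, as percent of positive control median, at least 50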;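 note: strain carries kanamycin resistance gene driven by streptokinase promoter and grows in 40 µg/ml kanamycin; loss of luminescence reflects streptokinase promoter inhibition or plain growth inhibition; 0% = median of DMSO wells and 100% = positive control at its reference dose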
Beta cell apopt = inhibitors of cytokine-induced beta cell apoptosis, primary screen, luminescence | INS-1E cytokine-induced death, ATP luminescence, 48 h; percent of positive-control rescue, neutral wells zero | protection from apoptosis, % (no concentration beside the values) | 0.8% of 300,000 active | AID 435005, 2010;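 active = Every replicate reaches about 75%, or at least half do and their mean reaches it too, limit read from the data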;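 note: 0% = cytokine-treated negative control wells and 100% = positive control rescue; higher means more ATP so stronger rescue from cytokine killing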
CSC inhib = cancer stem cell viability inhibitors, primary screen, luminescence. cancer stem cell-like cells viability. inhibition, % at 7.5 µM. 1.1% of 300,000 active. AID 2717, 2010; in the data active = inhibition above about 75%; tested in HMLE shEcad cells
PP1 inh = PP1-alpha phosphatase inhibitors, primary screen, counter-screen for PP5 inhibitor project, biochemical, fluorescence, OMFP substrate, single point | inhibition, % at 6.7 µM | purified PP1alpha | Serine/threonine-protein phosphatase PP1-alpha catalytic subunit (Homo sapiens), P62136 | 0.9% of 320,000 active;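 active = inhibition above the mean inhibition of all tested compounds plus 3 SD, computed separately for each screening campaign, cut at about 15% in these data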
Target sequence (P62136 whole entry, looked up): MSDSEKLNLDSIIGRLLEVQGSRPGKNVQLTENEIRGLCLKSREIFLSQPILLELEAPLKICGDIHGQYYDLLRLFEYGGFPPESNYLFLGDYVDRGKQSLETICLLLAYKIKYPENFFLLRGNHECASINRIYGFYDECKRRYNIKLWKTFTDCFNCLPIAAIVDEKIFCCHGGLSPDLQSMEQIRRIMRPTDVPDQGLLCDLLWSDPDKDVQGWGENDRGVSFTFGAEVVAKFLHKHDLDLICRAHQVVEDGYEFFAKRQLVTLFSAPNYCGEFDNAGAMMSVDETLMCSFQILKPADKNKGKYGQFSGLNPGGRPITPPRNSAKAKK
PP5 inh = PP5 phosphatase inhibitors, primary screen, biochemical, fluorescence. 0.18% of 320,000 active. purified PP5c, OMFP substrate fluorescence. AID 1987, 2009. Serine/threonine-protein phosphatase 5 (Homo sapiens), P53041. inhibition, % at 6.7 µM;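 active = inhibition above the campaign's mean inhibition across all tested compounds plus 3 SD, cut at about 9.5% in these data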;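 note: 0% = DMSO only and 100% = 100 µM cantharidin control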
An asterisk follows results filed as active; ? = inconclusive; / = no result shown. An excerpt weighted towards active compounds, which were near 3.1% of everything screened.

SMILES	SKKanGAS inh	Beta cell apopt	CSC inhib	PP1 inh	PP5 inh
C=CCNc1cc(N2CCCC2)ccc1[N+](=O)[O-]	-3.5	-1.3	-17.8	2.2	3.8
COc1ccc(C2C(C#N)=C(N)Oc3cc(C)[nH]c(=O)c32)cc1OC (stereo not given)	-5.7	-4.7	-4.7	-3.2	-2.3
NC(=O)CC(NC(=O)c1cccc(Br)c1)c1ccc(N2CCC(N3CCCCC3)CC2)c([N+](=O)[O-])c1 (stereo not given)	0.3	-1.8	-0.6	-0.1	1.0
O=[N+]([O-])c1cc(C(F)(F)F)ccc1N1CCC(O)CC1	-1.2	-5.1	-9.1	-0.5	1.3
COC(=O)c1c(NC(=O)c2ccc(C)c(S(=O)(=O)Nc3ccccc3C)c2)sc2c1CCCC2	25.0	-3.7	75.1*	-0.6	0.2
CC(=O)c1ccc(NC(=O)CN2CCCC2)cc1	11.0	-4.3	-6.8	1.2	3.3
CCc1ccccc1NC(=O)CCC(=O)OCC(=O)c1ccc(-c2ccccc2)cc1	-4.3	4.3	-16.5	17.0*	-1.2
Cc1cccc(Oc2nc(-c3ccccn3)nc3ccccc23)c1	98.4*	80.6*	11.0	14.6	2.8
Cn1nc([N+](=O)[O-])c(C(C#N)c2ccccn2)c(Cl)c1=O (stereo not given)	/	-39.7	88.4*	2.1	0.5
CCc1nnc2n1N=C(c1ccc(OC)cc1)CS2	7.8	10.5	26.4	1.7	0.8
COc1ccccc1NC(=O)c1nc(S(=O)(=O)Cc2ccccc2)ncc1Cl	13.2	76.7*	-6.1	2.4	2.0
CC1CN(S(=O)(=O)c2cccc(C(=O)NCc3ccccn3)c2)CC(C)O1 (stereo not given)	/	0.9	5.1	/	/
CC1(C)CC(=O)C2=C(C1)c1c(ccc3ccccc13)NC2c1cc([N+](=O)[O-])cc([N+](=O)[O-])c1O (stereo not given)	71.8*	-3.7	58.4	12.0	2.3
COc1cc(CNC2CCCC2)cc(Cl)c1OCc1ccccc1Cl	-1.5	?	80.4*	8.2	5.1
O=C(CSc1nc(-c2ccc(Cl)cc2)[nH]c(=O)n1)Nc1cccc(Cl)c1	58.5*	-11.3	49.3	8.1	3.0
Cc1ccc2ncnc(Nc3ccc(C)c(C)c3)c2c1	-3.3	18.2	79.9*	0.1	-0.1
Cn1cccc1/C=C1\SC(=S)N(Nc2ccccc2)C1=O	0.9	15.2	91.9*	-0.3	3.3
COc1cc(OC)c(C(=O)Nc2ccc3ccccc3c2)cc1OC	-3.4	-7.0	-2.3	1.4	1.5
COCCCNC(=O)C1CCC(CNS(=O)(=O)c2ccc(C)cc2)CC1 (stereo not given)	0.6	-2.7	-18.0	-3.4	-0.3
NS(=O)(=O)c1cccc(NC(=O)COC(=O)CCC2CCCC2)c1	/	-2.8	-10.3	/	/
O=S(=O)(Nc1ccc(N=Nc2ccc(O)c3ccccc23)cc1)c1ccccc1	96.0*	15.7	79.2*	5.4	7.3
CC(C)(C)C(=O)NNC(=O)c1cc2sccc2s1	-1.4	-2.8	5.4	-0.6	-0.7
O=C(N/N=C/c1ccc(Cl)cc1Cl)c1ccc2nc[nH]c2c1	-6.9	-0.5	-2.3	6.2	0.7
Cc1ccc(S(=O)(=O)N2CCN(c3ncnc4sccc34)CC2)cc1	-5.8	89.1*	-1.6	2.1	3.3
Cn1c(=O)c2c(nc(SCC(=O)N3CCc4ccccc4C3)n2C)n(C)c1=O	4.4	-3.9	-10.4	3.7	-1.4
SMILES	SKKanGAS inh	Beta cell apopt	CSC inhib	PP1 inh	PP5 inh
CN1Cc2c(N3CCOCC3)nc3sc(C(=O)c4ccc(Br)cc4)c(N)c3c2CC1(C)C	16.5	48.2	101.7*	4.4	1.4
COc1cccc(-c2ocnc2C(=O)Nc2ccc(N3CCOCC3)cc2N2CCOCC2)c1	3.8	-10.1	6.4	-0.6	2.2
Cc1cccc(NC2=NC(C)(C)N=C(N)N2)c1	111.0*	3.5	/	-1.4	-1.2
CC(C)(C)c1ccc(C(=O)NC(=S)Nc2nc3c(s2)CCCC3)cc1	-2.2	12.9	79.8*	-4.1	0.7
CN(Cc1ccccc1)c1nc(-c2ccc([N+](=O)[O-])cc2)nc2ccccc12	1.8	22.9	34.8	2.2	-0.2
O=C(CN1CCN(Cc2ccc(Cl)cc2)C1=O)NCCN1CCCC1	-1.1	-1.0	-5.0	1.4	2.3
O=C(Nc1nnc(-c2ccc3c(c2)CCCC3)o1)C1CCCCC1	81.4*	/	/	4.8	3.0
CCS(=O)(=O)c1ncc(Cl)c(C(=O)Nc2ccccc2OC)n1	0.9	84.2*	55.1	-4.1	4.7
CC(C)CNC(=S)N(Cc1ccco1)Cc1cc2cc3c(cc2[nH]c1=O)OCCO3	-0.9	-20.1	-8.9	-2.7	-1.6
CC(C)Oc1cccc(NC(=O)c2cnccc2C(F)(F)F)c1	-2.7	-1.1	-5.0	-4.4	-0.1
